The values below come from PubChem BioAssay.

Several values for one entry are separate records, joined by “and”; a condition that tells them apart may be missing. Equal entries are not always repeated. Results filed as inconclusive are left out. Activity calls are given as the source filed them. Unless noted, the limit is not given here; nearly all actives have AC50 up to about 26 µM.

Assay [1] is described as follows: Wnt pathway potentiators raising nuclear beta-catenin – imaging, WNT3A-conditioned medium, mouse C2C12, NPC library, primary screen (AID 1117326; in the data active = nuclear beta-catenin stimulation mostly above about 4.2%, no sharp cut-off; inactive = mostly below about 10%). The following applies: stronger effect = higher value.
Assay [2] in a line: stimulators of insulin release from INS-1E, primary screen, cell-based, 5 mM glucose, NPC library (AID 1117329;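 active = compound raises insulin release from rat beta cells at 5 mM glucose, no numeric limit stated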). The following applies: rat INS-1E insulin secretion, at 10 µM, stronger effect = higher value.
A short description of assay [3]: growth inhibition of GSK3B-pretreated HCT116 cells – cell-based, CellTiter-Glo, 0.2 to 20 µM (AID 1117336;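 active = compounds lowering colon cancer cell viability after pretreatment blocking the GSK3B kinase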). The following applies: HCT116 viability after GSK3B inhibitor, at 20 µM, stronger effect = higher value. In general terms: ATP-based viability assays read luminescence as a measure of living cells.
Assay [4] is described as follows: inhibition of endothelial tube formation, primary screen, imaging, VEGF stimulated, CD31 staining, tube area, NPC library (AID 1117340;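 active = compound that reduces growth-factor-driven endothelial tube area in a mixed cell culture, no cutoff stated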). The following applies: VEGF-stimulated ADSC/ECFC co-culture, at 10 µM, stronger effect = higher value.
A short description of assay [5]: GLP1 release stimulators, primary, NCI-H716, NPC library (AID 1117341;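 active = compound raises GLP1 secretion from the human gut endocrine cells, with no numeric limit stated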). The following applies: NCI-H716 cells, at 10 µM, stronger effect = higher value.
Assay [6] is described as follows: HCT116 colon cancer cell growth inhibition, primary screen, CellTiter-Glo luminescence, NPC library (AID 1117342;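 active = compounds that lower survival of HCT116 colon cancer cells in the luminescence readout, no numeric limit stated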). The following applies: at 20 µM (top of the series).
Assay [7] in a line: reduced SW480 viability measured with CellTiter-Glo, NPC library, primary (AID 1117343;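 active = compounds that lower viability of the colon cancer cells in the luminescence readout, with no numeric limit stated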). The following applies: CellTiter-Glo luminescence; at 20 µM (top of the series) unless noted.
Assay [8] in a line: NPC library primary testing for decreased DLD-1 cell viability via CellTiter-Glo (AID 1117346;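 active = compounds that lower survival of DLD-1 colon cancer cells in the luminescence readout, no cutoff given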). The following applies: DLD-1 viability, CellTiter-Glo luminescence; at 20 µM (top of the series).
A short description of assay [9]: viability loss in pontine glioma line – cell-based, SU-DIPG-XXV, MIPE5.0, CellTiter-Glo, qHTS, dose response (AID 1347065).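 Also: cells exposed to compound for 48 hours before ATP readout.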 The following applies: CellTiter-Glo ATP luminescence.
Assay [10] in a line: JHH-DIPG-1 glioma cell viability, MIPE5.0 library, CellTiter-Glo luminescence, qHTS (AID 1347067).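 Also: cells exposed to compound for 48 hours before readout.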 The following applies: JHH-DIPG-1 glioma viability, CellTiter-Glo ATP luminescence.
The nature of assay [11]: growth inhibition of DIPG cells – cell-based, MIPE5.0 library, qHTS (AID 1347068; cut-off not given, nearly all actives have IC50 up to about 30 µM). The following applies: SU-DIPG-XXV viability. In general terms: Quantitative high-throughput screening tests each substance at several concentrations.
A short description of assay [12]: viability loss in pontine glioma line – cell-based, JHH-DIPG-1, MIPE4.0, CellTiter-Glo, qHTS, dose response (AID 1347062; cut-off not given, nearly all actives have AC50 up to about 27 µM). The following applies: JHH-DIPG-1 viability, CellTiter-Glo ATP luminescence.
Assay [13] in a line: viability loss with induced miR-34 in A549 – imaging, A549 dox-inducible miR-34, nuclei and caspase counts, primary screen (AID 1347080;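 active = compounds whose cell count with miR-34 switched on is under 0.7 times the count with it off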). The following applies: A549 miR-34 inducible, Hoechst nuclei count, 48 h.
A short description of assay [14]: blockers of cellular phospholipid synthesis – cell-based, LOPAC library, screen 4, primary screen (AID 1347384; call rule not given here). The following applies: animal cells, phospholipid biosynthesis inhibition screen; at 10 µM.
Assay [15] in a line: galactose survival enhancers in mitochondrial complex I cybrids – cell-based, galactose medium, ATP luminescence, primary screen (AID 1645843;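 active = z-score of at least 1.8 in each of two replicates, scored against plate mean and spread of sample wells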;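 also: positive z means more ATP and so rescue of galactose-driven cybrid death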). The following applies: complex I mutant cybrid cells, 72 h, stronger effect = higher value.
A short description of assay [16]: P. berghei load reduction in hepatocytes – cell-based, HepG2, luciferase luminescence, HepG2 viability, primary screen (AID 624349; in the data active = parasite load remaining mostly below about 12%, no sharp cut-off; inactive = mostly above about 10%;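 also: 100% = mean of DMSO negative control wells on the same plate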). The following applies: P. berghei liver stage in HepG2, luciferase luminescence, concentration not given here; parasite load remaining: stronger effect = lower value; viability: measured here: HepG2 viability without parasites.
The nature of assay [17]: growth inhibition of DIPG cells – cell-based, MIPE4.0 library, CellTiter-Glo luminescence, qHTS (AID 1347066; cut-off not given, nearly all actives have AC50 up to about 30 µM;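 also: cells exposed to compound for 48 hours before readout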). The following applies: SU-DIPG-VI viability, CellTiter-Glo ATP luminescence.
The nature of assay [18]: MELAS cybrid and Rieske KO viability enhancers – cell-based, MELAS cybrids, Rieske KO mouse fibroblasts, CellTiter-Glo, primary screen (AID 1508586;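 active = mean z-score across replicates of 1.96 or higher in either the MELAS or the Rieske mutant cell line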;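 also: z relative to plate mean and SD of compound and empty wells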). The following applies: low glucose.
Assay [19] is described as follows: viability loss in pontine glioma line – cell-based, SU-DIPG-IV, MIPE4.0, CellTiter-Glo, qHTS, dose response (AID 1347063; cut-off not given, nearly all actives have AC50 up to about 30 µM;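 also: compound exposure lasted 48 hours before the viability readout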). The following applies: CellTiter-Glo ATP luminescence.
Setting [20] is: stronger effect = lower value, cell number ratio, induced over uninduced.
[21] abbreviates: measured here: relative caspase fold change +Dox/-Dox.
[22] abbreviates: measured here: total cells with miR-34 induction, stronger effect = lower value.
Where [23] appears, read: measured here: total cells without miR-34 induction.
Where [24] appears, read: MELAS cybrid survival, CellTiter-Glo 48 h, stronger effect = higher value.
Setting [25] is: Rieske KO mouse fibroblast survival, CellTiter-Glo 72 h.

For the molecule `O=C(Nc1ccc(S(=O)(=O)N2CCOCC2)cc1)c1cc(Cl)ccc1NS(=O)(=O)c1ccc(Cl)s1`, the nuclear beta-catenin stimulation in assay [1] (at 10 µM) was 0.9% (inactive); in assay [1] (stimulation, at 2 µM) it was -0.5%. Also, the insulin secretion stimulation in assay [2] is 3.7% (inactive). Also, the viability decrease in assay [3] is 118% (active). The tube area decrease in assay [4] was 100% (active). In addition, the GLP1 secretion stimulation in [5] was 39.8% (active). In addition, in [6], the inhibition of viability is 124% (active). Besides, the viability decrease (inhibition) in assay [7] is 158% (active); in [8], 101% (active). Moreover, the molecule was called inactive in assay [9], in assay [10] and in assay [11].
For the molecule `CC(C)(C)C(=O)Oc1ccc(S(=O)(=O)Nc2ccccc2C(=O)NCC(=O)O)cc1`, the nuclear beta-catenin stimulation in [1] (at 10 µM) was 0.7% (inactive); in assay [1] (stimulation, at 2 µM), 1.7%. In addition, the insulin secretion stimulation in assay [2] is 0% (inactive). Moreover, the viability decrease in assay [3] is 66% (active). Moreover, the tube area decrease in assay [4] was -2.9% (inactive). Further, in assay [5], the GLP1 secretion stimulation is 0.3% (inactive). Further, the inhibition of viability in assay [6] is 24.1% (inactive). The viability decrease (inhibition) in assay [7] is 70% (active); in assay [8], 3.4% (inactive). Also, the molecule was classed as inactive in assay [12], in assay [11] and in assay [14]. For the same molecule, the fold change was 1.07 (inactive) in assay [13] (setting [20]) and 1.11 in assay [13] (setting [21]). Further, the figures for the cell count in assay [13] (setting [22]) and in assay [13] (setting [23]) were 10600 and 9900, respectively. In addition, the z-score in [15] is 0.85 (inactive).
For orientation: viability means a read-out of living cells in per cent, often relative to untreated cells. Take `O=P(O)(O)C(O)(Cn1ccnc1)P(=O)(O)O`: in [16], the parasite load remaining is 30.2% (inactive). In addition, the viability in assay [16] amounted to 130%. Further, the nuclear beta-catenin stimulation was 0.4% (inactive) in assay [1] (at 10 µM) and 1% in assay [1] (stimulation, at 2 µM). Further, the insulin secretion stimulation in assay [2] is 0.2% (inactive). Besides, the viability decrease in assay [3] is -1.1% (inactive). In addition, in assay [4], the tube area decrease was 8.6% (inactive). Further, the GLP1 secretion stimulation in assay [5] was -0.1% (inactive). Further, the inhibition of viability in [6] is 16.4% (inactive). Further, the viability decrease (inhibition) in [7] is 32.9% (inactive); in assay [8], 17.2% (inactive). Besides, the molecule was called inactive in assay [12], in [9], in assay [17], in [10] and in assay [11]. The fold change in assay [13] (setting [20]) is 0.851 (inactive); in assay [13] (setting [21]), 1.6. The cell count in assay [13] (setting [22]) turned out to be 9230; in assay [13] (setting [23]), 10900. Moreover, the z-score in assay [18] (setting [24]) was -0.129 (inactive) and 0.228 (inactive); in [18] (setting [25]), -0.459 and -1.13; in [15], 0.405 (inactive).
In the case of `CC(=O)OCC(=O)[C@@]12N=C(C)O[C@@H]1C[C@H]1[C@@H]3CCC4=CC(=O)C=C[C@]4(C)[C@H]3[C@@H](O)C[C@@]12C`, the nuclear beta-catenin stimulation in assay [1] (at 10 µM) was 1.5% (inactive); in assay [1] (stimulation, at 2 µM) it was 3.9%. In addition, the insulin secretion stimulation in [2] was 2.95% (inactive). Besides, the viability decrease in [3] was 0.4% (inactive). Further, the tube area decrease in assay [4] is 2.2% (inactive). Moreover, in assay [5], the GLP1 secretion stimulation was 1.7% (inactive). For the same molecule, the inhibition of viability in assay [6] was -21.6% (inactive). Also, the viability decrease (inhibition) is 14.8% (inactive) in assay [7] and -6.8% (inactive) in [8]. Further, the call in assay [12], in assay [17] and in assay [11] was inactive. For the same molecule, the values for the z-score in assay [18] (setting [24]) and in assay [18] (setting [25]) were 0.598 (inactive) and 1.06, respectively.
On to `N=C(N)c1ccc2cc(OC(=O)c3ccc(N=C(N)N)cc3)ccc2c1`, for which the nuclear beta-catenin stimulation is 0% (inactive) in [1] (at 10 µM) and 0.3% in assay [1] (stimulation, at 2 µM). Moreover, the insulin secretion stimulation in assay [2] was 1.85% (inactive). In [3], the viability decrease is 4.1% (inactive). In assay [4], the tube area decrease is -18% (inactive). Further, the GLP1 secretion stimulation in assay [5] is 2.8% (inactive). In addition, in assay [6], the inhibition of viability was 30.6% (inactive). Moreover, the viability decrease (inhibition) is 36.9% (inactive) in [7] and 1.2% (inactive) in assay [8]. Moreover, the molecule was classed as inactive in [12], in [19], in assay [9], in [17], in assay [10] and in assay [11]. Further, the fold change in [13] (setting [20]) is 1.02 (inactive) and 0.918 (inactive); in assay [13] (setting [21]) it was 1.3 and 0.971. Moreover, the cell count in assay [13] (setting [22]) is 3730 and 5820; in assay [13] (setting [23]), 3670 and 6340. For the same molecule, the z-score in assay [18] (setting [24]) is -0.205 (inactive); in assay [18] (setting [25]), 0.234.
